FLuc counter: counter-screen for miR-21 project: firefly luciferase inhibitors or activators; Potency, µM (highest dose often 57.5 µM), without a hit: at the top dose activity change, negative = inhibition, actives largely listed as inhibitors; P08659; purified FLuc, Km substrates, luminescence inhibition; 360,000 tested, 6.9% active;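 also: plate controls were vehicle for no effect and reference inhibitor for full effect; nearly all actives have a fitted effect of over 55% in size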
Target sequence (P08659 whole entry, looked up): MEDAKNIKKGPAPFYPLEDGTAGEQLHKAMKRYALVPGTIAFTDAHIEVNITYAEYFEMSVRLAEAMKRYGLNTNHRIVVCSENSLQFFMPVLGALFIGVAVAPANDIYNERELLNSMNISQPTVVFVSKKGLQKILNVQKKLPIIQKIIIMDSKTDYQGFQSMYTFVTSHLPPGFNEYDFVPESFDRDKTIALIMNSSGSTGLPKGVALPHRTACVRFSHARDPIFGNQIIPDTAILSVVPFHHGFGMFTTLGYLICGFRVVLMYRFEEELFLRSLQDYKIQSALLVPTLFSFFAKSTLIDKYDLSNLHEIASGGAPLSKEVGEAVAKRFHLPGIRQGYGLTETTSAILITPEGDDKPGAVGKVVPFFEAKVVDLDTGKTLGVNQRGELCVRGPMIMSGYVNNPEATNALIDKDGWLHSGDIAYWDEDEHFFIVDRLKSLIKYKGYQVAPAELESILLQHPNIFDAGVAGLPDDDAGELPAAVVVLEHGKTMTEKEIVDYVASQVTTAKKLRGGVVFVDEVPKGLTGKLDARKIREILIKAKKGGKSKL
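Biochemical qHTS of compounds, final roughly 60 µM downward over six points, against 10 nM purified firefly luciferase using Km concentrations of substrates (10 uM D-luciferin, 10 uM ATP) in Tris acetate pH 7.5 buffer; luminescence output.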
NPC1 promoter act: activators of NPC1 promoter | AID 485313 | Potency, µM (series often up to 9.22 µM), inactives show at the top dose activation, hits mostly activators | Huh7 NPC1 promoter luciferase reporter, 24 h | 320,000 tested, 2.4% active; also: % of control where 0% means no effect; nearly all actives have a fitted effect of over 60% in size
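Stable NPC1-promoter luciferase Huh7 line; cpd (DMSO) 24 h, 37 °C, 5% CO2; Amplite luciferase reagent 10 min RT; luminescence readout. qHTS format.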
Rab9 prom act: activators of Rab9 promoter. Huh7 Rab9 promoter-luciferase reporter, luminescence, 24 h. 320,000 tested, 2.8% active. Potency, µM (doses to about 9.22 µM), without a hit: at the highest dose activation, negative = inhibition, actives largely listed as activators; also: % of control where 0% means no effect; nearly all actives have a fitted effect of over 60% in size
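Luminescence from Amplite-detected luciferase (10 minutes, ambient) reports Rab9 promoter activation. Before that, stable Rab9-luciferase Huh7 cells (1500/well, reduced-serum OP-MEM I plus 10% FBS) were exposed to compound for 24 hours at 37C.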
SMN2 splice enh: enhancers of SMN2 splice variant expression; HEK293 SMN2-luciferase splicing reporter, luminescence, 30-36 h; Potency, µM (doses to about 46.1 µM), for the others: at the highest dose activity change, positive = activation, actives largely listed as activators; 210,000 tested, 2.8% active; also: % of control where 0% means no effect; nearly all actives have a fitted effect of over 55% in size
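HEK293 cells carry an SMN2 minigene-luciferase reporter in which exon 7 inclusion puts luciferase in frame. Cells were seeded at 2000 cells/well, attached for 10-12 hours, then exposed to compounds for 30-36 hours at 37C before ONE-Glo luminescence.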
ELG1 genotox: induces genotoxicity in HEK293T cells with luciferase-tagged ELG1; HEK293T ELG1-luciferase reporter, luminescence, 16 h; Potency, µM (highest dose often 46 µM), inactives show at the highest dose activity change, positive = activation, usual class: activators; AID 504466; 330,000 tested, 1.3% active; also: % of control where 0% means no effect; nearly all actives have a fitted effect of over 60% in size
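HEK293T cells expressing luciferase-tagged ELG1 were exposed to compound or DMSO vehicle for 16 hr at 37 °C and 5% CO2. Luciferase activity was then measured with ONE-Glo after 30 min at room temperature.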
ELG1 DNA repair: blocks ELG1-dependent DNA repair in HEK293T cells; Potency, µM (series often up to 46.1 µM), for the others: top-dose activity change, negative = inhibition, most hits filed as inhibitors; 330,000 tested, 2.3% active; HEK293T ELG1-luciferase reporter, luminescence, 16 h; DNA damage induced by 5-fluorouridine; AID 504467; also: % is scaled to controls: 0 for no effect and ±100 for the full control effect; nearly all actives have a fitted effect of over 55% in size
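DMSO vehicle served as the neutral condition. Each well held 2,000 cells given 5-fluorouridine plus compound; after 16 hr at 37 °C/5% CO2, ONE-Glo was added and luciferase measured 30 min later.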
Starred values were filed as active, the others as inactive; ? = inconclusive; / = not tested or not shown; [ ] = remark or other dose. A selection: hits, their analogues and other compounds. The true share with any hit is near 9.2%. Calls follow the shape of the dose curve; as a rule, active = well fitted curve in the direction sought with a large enough effect; inconclusive = small, poorly fitted or top-dose-only effect, or another doubt; inactive = no such curve, though single readings can be large; an effect the other way counts as inactive or inconclusive. Potency is read from the fitted curve at half-maximal effect.

SMILES	FLuc counter	NPC1 promoter act	Rab9 prom act	SMN2 splice enh	ELG1 genotox	ELG1 DNA repair
Cc1cccc(-c2noc(-c3ccoc3C)n2)c1	4.78µM*	0.355µM*	0.708µM*	?	?	?
Cc1nn2cc(-c3ccccc3)nc2s1	4.26µM*	0.355µM*	1µM*	10µM*	?	?
O=C(CC1S/C(=N/N=C/C=C/c2ccccc2)NC1=O)Nc1ccc(C(=O)O)cc1 (stereo unspecified)	13.5µM*	-4.0%	-2.7%	-5.7%	-10.9%	2.8%
O=C(CNC(=O)c1ccco1)OCC(=O)c1ccc([N+](=O)[O-])cc1	1.2%	-1.7%	2.4%	/	-1.8%	-0.8%
COCc1cc(C)nc2sc(C(=O)Nc3ccccc3OC)c(N)c12	16.9µM*	-7.4%	-1.0%	/	-1.1%	?
Nc1nnc(-c2ccc(Cl)c(Cl)c2)s1	?	2.2%	14.4%	3.3%	1.1%	?
CC(=O)/C(=C\c1ccccc1)CC(=O)O	/	/	/	-8.5%	/	/
Cc1ccc(C(=O)OCC(=O)N2CCOCC2)c(C)c1	-9.3%	-7.2%	7.0%	/	15.1%	?
O=C(O)CCCN1C(=O)/C(=C/c2ccc(-c3nc4ccccc4s3)o2)SC1=S	-5.7%	10.5%	-1.3%	17.8µM*	13.5%	?
CCCCN(CCCC)CCNC(=O)c1cn(C)c2ccc(S(=O)(=O)N3CCCC3)cc2c1=O	1.4%	-0.3%	-4.5%	?	2.2%	13.0%
Cc1cc(-c2nc3ccccc3c(=O)o2)ccc1[N+](=O)[O-]	2.69µM*	26.5%	15.6%	/	?	?
O=C1C(Cl)=C(Nc2ccc(O)cc2)C(=O)c2ccccc21	?	-35.9%	-45.9%	/	-9.2%	?
CCN(CC)C(=O)Oc1ccc2ccccc2c1Br	19µM*	?	?	?	8.2%	?
CC(C)C(OC(=O)CN1C(=O)c2ccccc2C1=O)C(=O)NC1CCCCC1 (stereo unspecified)	1.1%	-4.4%	1.5%	/	-1.6%	6.7%
Cc1cccc(C(=O)Nc2ccccc2C(=O)OCC(=O)Nc2ccc(C#N)cc2)c1	?	11.0%	12.8%	15.8µM*	?	?
Cc1c(NC(=O)c2ccccc2NC(=O)c2ccccc2)cccc1C(=O)O	16.9µM*	-0.4%	4.4%	/	1.7%	5.3%
Cc1nn(-c2ccccc2)nc1CNC(=O)c1ncoc1-c1ccccc1	-4.7%	-2.1%	-6.2%	/	-6.6%	-15.0%
COc1cc(C(=O)OCC(=O)N(CC(C)C)C2CCS(=O)(=O)C2)cc(OC)c1C (stereo unspecified)	3.8%	0.3%	-0.8%	/	0.9%	0.0%
COc1ccc2c(c1OC)C(=O)OC2Nc1nc(-c2cc3cc([N+](=O)[O-])ccc3oc2=O)cs1 (stereo unspecified)	?	-0.9%	-3.5%	0.8%	1.6%	?
Cc1ccc(C)c(N2CCN(C(=O)Cc3ccc(-n4c(=O)[nH]c5ccsc5c4=O)cc3)CC2)c1	-0.2%	-6.0%	-11.1%	/	-6.2%	?
COc1ccc(CNC(=O)c2cc(-c3ccc(OC)cc3)on2)cc1	4.8%	/	/	-9.7%	/	/
CCCCC(=O)Nc1ccc(NC(=O)c2ccc3c(c2)OCO3)cc1OC	10.7µM*	15.1%	-0.2%	29.0%	12.5%	-1.1%
C#Cc1ccc([C@H]2C=C(C(=O)N3CCN(Cc4ccc5c(c4)OCO5)CC3)O[C@@H](OCC)[C@@H]2CCCO)cc1	0.8%	-3.6%	-2.7%	/	-10.4%	18.3µM*
COc1cccc(C(=O)c2cn(CC(=O)Nc3cccc(C)c3C)c3nc(C)ccc3c2=O)c1	1.6%	/	/	/	/	/
Cc1cccc(N2CCN(C(=O)CN3C(=O)COc4ccc(S(=O)(=O)N5CCOCC5)cc43)CC2)c1C	3.6%	/	/	-8.2%	/	/
SMILES	FLuc counter	NPC1 promoter act	Rab9 prom act	SMN2 splice enh	ELG1 genotox	ELG1 DNA repair
CCN1C(=O)S/C(=C\c2ccc(N3CCOCC3)cc2C)C1=O	2.69µM*	2µM*	2µM*	/	?	?
Cc1cccc(C(=O)NNC(=O)c2ccccc2O)c1	21.3µM*	3.16µM*	?	/	?	?
Nc1ccccc1NC(=O)c1ccccc1N	-22.5%	10.8%	17.1%	-3.4%	0.7%	25.9%
CN1N=C(C(=O)N2CCc3c([nH]c4ccccc34)C2c2c(F)cccc2Cl)CCC1=O (stereo unspecified)	?	1.7%	14.8%	?	?	?
CCCCNC(=O)CCC(=O)Nc1ccc2nc(N3CCCCC3)cc(C)c2c1	15.1µM*	?	?	7.08µM*	8.7%	?
O=C(Nc1cc2c(cc1Cl)OCCCO2)c1ccco1	10.7µM*	3.55µM*	3.55µM*	14.1µM*	?	?
Cc1ccc2oc3c(c(=O)c2c1)C(c1cccc(Cl)c1)N(CCCN1CCOCC1)C3=O (stereo unspecified)	4.3%	-0.2%	-5.5%	-27.8%	19.0%	10.3µM*
O=C(N/N=C\c1ccncc1)c1ccc(Br)s1	15.1µM*	-4.1%	4.6%	/	8.9%	?
C/C(=N\Nc1nc2ccccc2s1)c1ccc(Br)s1	15.1µM*	26.3%	14.6%	/	-7.6%	-16.4%
COc1ccccc1-n1cc(C(=O)NCC(=O)N2CCN(c3ccccc3)CC2)c2ccccc2c1=O	0.757µM*	27.9%	?	?	15.3%	?
Nc1ccccc1SCC(=O)Nc1ccc2c(c1)OCO2	1.6%	?	3.98µM*	/	-0.4%	-5.4%
Cc1cc(C)nc(SCC(N)=O)n1	0.9%	5.5%	-2.5%	/	-3.5%	6.9%
CC(=O)/C=C/c1ccc2ccccc2n1	?	-27.1%	-4.5%	-34.7%	?	-22.9%
COc1ccc(C(=O)C2CCCN(C(=O)CCc3scnc3C)C2)c(C)c1 (stereo unspecified)	19µM*	?	?	/	?	?
COc1ccc2cc(-c3nc(-c4ccc(N(C)C)cc4)no3)c(=O)oc2c1	4.3%	/	/	/	/	/
O=C(NNC(=O)c1ccccc1F)c1cccc(S(=O)(=O)N2CCc3ccccc32)c1	/	/	/	/	-1.5%	-21.6%
COc1cccc(NC(=O)c2ccccc2-c2nc(-c3cccc(C)c3)no2)c1	16.9µM*	?	25.7%	-5.0%	1.3%	?
CCN1/C(=C\C(=S)Nc2ccccc2)Sc2ccccc21	13.5µM*	?	2.82µM*	?	?	?
COc1ccc(NC(=O)c2ccc(S(=O)(=O)N(C)C)cc2)cc1	-17.7%	-3.6%	1.0%	/	3.0%	-2.5%
O=C(OCC#CCSc1nnc(-c2cccc3ccccc23)o1)c1cnc[nH]1	-19.6%	-0.1%	-3.0%	/	0.5%	-20.3%
Clc1ccc(-c2nc(NCCCN3CCOCC3)c3ccccc3n2)cc1	-2.5%	-2.0%	1.2%	/	-12.5%	23.1µM*
CC(=O)c1ccc(NC(=O)c2nc(-c3ccccc3)n(-c3ccc(C)cc3)n2)cc1	15.1µM*	/	/	/	/	/

Bioassay records: PubChem, National Center for Advancing Translational Sciences (NCATS)
